Experimental data as given in PubChem BioAssay.
Unmarked numbers belong to inactive results. For part of these data: Measured potencies and affinities stand elsewhere. The source made the active and inactive calls. Unless noted, no rule for the calls is given here.

Legend:
[1] = antimalarial activity against Dd2 strain (AID 2302;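 active = growth inhibition above 50% at the single 2 µM test dose, taken to imply half-maximal potency below 2 µM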;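 also: 0% = DMSO untreated growth and 100% = chloroquine plus artemisinin killed control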); details: P. falciparum Dd2 in RBCs, LDH growth readout, 72 h; at 2 µM; hits give high values
[2] = human hepatoma cell viability loss – ATP luminescence, cytotoxicity control for P. falciparum antimalarial project, primary screen (AID 2303;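 active = inhibition above 50%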;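 also: 0% = DMSO wells and 100% = digitonin-killed cells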); details: HepG2 viability, 24-48 h, at 10 µM, hits give high values
[3] = target: L-lactate dehydrogenase (Plasmodium falciparum (isolate CDC / Honduras)) (UniProt Q27743); assay: PfLDH activity inhibition – cell lysate, 3D7 strain, counter-screen for P. falciparum growth inhibition project (AID 2304);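 also: 0% = vehicle and 100% = reference inhibitor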; details: P. falciparum 3D7 crude extract, LDH APAD/NBT absorbance; at 2 µM; hits give high values
[4] = inhibition of 3D7 malaria parasite growth – strain 3D7 (AID 2306);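 also: 0% = DMSO wells and 100% = chloroquine plus artemisinin control wells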; details: P. falciparum 3D7 erythrocytic growth, LDH absorbance, 72 h; at 2 µM; hits give high values
[5] = target: Calcium-dependent protein kinase 1 (Plasmodium falciparum (isolate 3D7)) (UniProt P62344); assay: PfCDPK1 kinase inhibitors, biochemical, TCAMS library (AID 1159585; cut-off not given, nearly all actives have IC50 up to about 0.98 µM;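 also: inhibitors leave more ATP so luminescence rises with inhibition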); details: recombinant PfCDPK1, Kinase-Glo ATP depletion luminescence
[6] = target: Plasmodium falciparum protein kinase 6 (PK6, PF3D7_1337100) (UniProt Q8IDW1); assay: PfPK6 kinase inhibitors, biochemical, TCAMS library (AID 1159586); details: recombinant PfPK6, Kinase-Glo ATP depletion luminescence
[7] = target: Protein kinase 7 (PK7), Plasmodium falciparum 3D7 (PF3D7_0213400) (UniProt Q7YTF7); assay: inhibition of Plasmodium PK7 catalytic activity – biochemical, TCAMS antimalarial set, Kinase-Glo luminescence (AID 1159587); details: recombinant PfPK7, Kinase-Glo ATP depletion luminescence
[8] = target: Calcium-dependent protein kinase 4 (Plasmodium falciparum (isolate 3D7)) (UniProt Q8IBS5); assay: PfCDPK4 kinase inhibitors, biochemical, TCAMS library (AID 1159588; cut-off not given, nearly all actives have IC50 up to about 0.91 µM); details: recombinant PfCDPK4, Kinase-Glo ATP depletion luminescence
Sequence of Calcium-dependent protein kinase 4 (Plasmodium falciparum (isolate 3D7)) (Q8IBS5 whole entry, looked up): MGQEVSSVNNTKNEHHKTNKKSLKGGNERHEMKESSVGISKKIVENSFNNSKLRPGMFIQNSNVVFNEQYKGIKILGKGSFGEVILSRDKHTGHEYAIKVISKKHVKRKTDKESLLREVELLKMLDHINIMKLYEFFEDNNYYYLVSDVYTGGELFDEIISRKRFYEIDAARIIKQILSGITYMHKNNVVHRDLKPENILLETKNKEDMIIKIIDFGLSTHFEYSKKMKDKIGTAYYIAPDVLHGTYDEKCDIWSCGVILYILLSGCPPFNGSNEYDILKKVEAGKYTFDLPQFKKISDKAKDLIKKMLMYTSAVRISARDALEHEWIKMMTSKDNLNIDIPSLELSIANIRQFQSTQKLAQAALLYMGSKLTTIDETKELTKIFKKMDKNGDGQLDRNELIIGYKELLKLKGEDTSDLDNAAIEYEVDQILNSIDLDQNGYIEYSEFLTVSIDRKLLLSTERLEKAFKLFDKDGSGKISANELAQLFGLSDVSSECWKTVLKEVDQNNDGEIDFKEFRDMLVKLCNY

Sequence of Calcium-dependent protein kinase 1 (Plasmodium falciparum (isolate 3D7)) (P62344 whole entry, looked up): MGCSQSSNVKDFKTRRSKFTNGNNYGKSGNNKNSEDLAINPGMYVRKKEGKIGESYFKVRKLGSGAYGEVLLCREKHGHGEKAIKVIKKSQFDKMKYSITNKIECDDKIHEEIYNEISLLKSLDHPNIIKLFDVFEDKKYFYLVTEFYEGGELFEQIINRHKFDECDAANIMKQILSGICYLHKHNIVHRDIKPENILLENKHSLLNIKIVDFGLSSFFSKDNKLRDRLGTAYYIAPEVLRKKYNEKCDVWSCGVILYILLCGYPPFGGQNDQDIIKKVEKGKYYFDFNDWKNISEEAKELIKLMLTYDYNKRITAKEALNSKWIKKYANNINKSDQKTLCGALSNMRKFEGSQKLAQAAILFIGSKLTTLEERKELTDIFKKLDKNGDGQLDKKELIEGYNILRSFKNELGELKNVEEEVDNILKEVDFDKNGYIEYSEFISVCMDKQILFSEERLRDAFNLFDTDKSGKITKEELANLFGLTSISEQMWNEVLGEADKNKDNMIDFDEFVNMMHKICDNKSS
Sequence of L-lactate dehydrogenase (Plasmodium falciparum (isolate CDC / Honduras)) (Q27743 whole entry, looked up): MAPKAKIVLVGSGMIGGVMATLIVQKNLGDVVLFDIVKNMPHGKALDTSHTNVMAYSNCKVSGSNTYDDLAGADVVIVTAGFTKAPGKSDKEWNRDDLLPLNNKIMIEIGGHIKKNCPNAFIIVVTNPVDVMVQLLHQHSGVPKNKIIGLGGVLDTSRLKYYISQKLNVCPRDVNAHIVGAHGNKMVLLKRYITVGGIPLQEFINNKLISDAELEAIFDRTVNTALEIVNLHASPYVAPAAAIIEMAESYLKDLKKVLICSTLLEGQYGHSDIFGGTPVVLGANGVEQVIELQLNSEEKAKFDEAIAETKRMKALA
Sequence of Plasmodium falciparum protein kinase 6 (PK6, PF3D7_1337100) (Q8IDW1 1-305): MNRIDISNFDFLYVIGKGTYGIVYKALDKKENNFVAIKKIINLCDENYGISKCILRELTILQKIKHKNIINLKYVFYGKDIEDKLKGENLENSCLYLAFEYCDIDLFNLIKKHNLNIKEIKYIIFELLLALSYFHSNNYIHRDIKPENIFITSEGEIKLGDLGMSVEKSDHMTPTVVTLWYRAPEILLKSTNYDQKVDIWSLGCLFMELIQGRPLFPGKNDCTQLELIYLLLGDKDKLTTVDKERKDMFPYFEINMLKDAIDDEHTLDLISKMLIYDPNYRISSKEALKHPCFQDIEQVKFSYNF
Sequence of Protein kinase 7 (PK7), Plasmodium falciparum 3D7 (PF3D7_0213400) (Q7YTF7 1-343): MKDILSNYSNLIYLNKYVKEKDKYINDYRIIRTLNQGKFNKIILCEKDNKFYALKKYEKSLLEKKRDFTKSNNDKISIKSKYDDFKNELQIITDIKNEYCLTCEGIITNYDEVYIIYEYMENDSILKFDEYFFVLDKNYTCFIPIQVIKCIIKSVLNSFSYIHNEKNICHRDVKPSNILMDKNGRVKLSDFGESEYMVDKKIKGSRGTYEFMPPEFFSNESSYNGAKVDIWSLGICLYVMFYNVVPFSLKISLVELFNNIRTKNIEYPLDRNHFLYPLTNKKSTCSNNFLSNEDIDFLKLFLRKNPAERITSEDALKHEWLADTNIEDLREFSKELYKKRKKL

SMILES	growth inhibition [1]	inhibition [2]	inhibition [3]	growth inhibition [4]	outcome [5]	outcome [6]	outcome [7]	outcome [8]
Cc1ccc(O)cc1Nc1ccnc2ccc(-c3cccc(CN(C)C)c3)cc12	99% (active)	-3%	1%	101% (active)	inactive	inactive	inactive	inactive
O=C1COC2(CN1C1CCN(Cc3ccc(O)c(Cl)c3)C1)c1ccccc1-c1ccccc12 (stereo unspecified)	63% (active)	5%	3%	93% (active)	inactive	inactive	inactive	inactive
CCN(CC)CCCCNc1cc(-c2[nH]c(C(C)(C)C)nc2-c2ccc3cc(OC)ccc3c2)ccn1	76% (active)	23%	5%	85% (active)	inactive	inactive	inactive	inactive
CCN(CC)CCCC(C)Nc1c(-c2ccc(Br)cc2)cnc2ccccc12 (stereo unspecified)	95% (active)	7%	-1%	100% (active)	inactive	inactive	inactive	inactive
CC(C)(C)c1ccc(CN2CCC(CNC(=O)c3cc(-c4cccc(C(F)(F)F)c4)cs3)C2)cc1 (stereo unspecified)	84% (active)	80% (active)	1%	100% (active)	inactive	inactive	inactive	inactive
CN(CCc1ccccc1)c1ncc(-c2cccc(CNCCC3CCCN3C)c2)cn1 (stereo unspecified)	98% (active)	99% (active)	-1%	92% (active)	inactive	inactive	inactive	inactive
COc1ccc(COc2c(OC)cc(Cc3cnc(N)nc3N)cc2OC)cc1	23%	5%	1%	90% (active)	inactive	inactive	inactive	inactive
CN(C)c1ccc(-c2ccc(C(=O)NC3CCN(Cc4ccc5c(c4)OCCO5)CC3)s2)cc1	73% (active)	36%	-2%	100% (active)	inactive	inactive	inactive	inactive
Cc1[nH]c(C)c(-c2ccc(C#Cc3ccc(F)cc3F)cc2)c(=O)c1Br	98% (active)	11%	-1%	97% (active)	inactive	inactive	inactive	inactive
Cc1csc2nc(-c3ccccn3)nc(Nc3ccncn3)c12	85% (active)	47%	-3%	97% (active)	inactive	inactive	inactive	inactive
CC(CN(C)C)C(=O)Nc1ccc(-c2cccc(-c3nc4ccc(C(F)(F)F)cc4[nH]3)c2)cc1 (stereo unspecified)	85% (active)	30%	-1%	101% (active)	inactive	inactive	inactive	inactive
COc1ccc2c(NN=Cc3ccc(Cl)cc3)ccnc2c1	100% (active)	8%	5%	101% (active)	inactive	inactive	inactive	inactive
Cc1sc(CNCCCNc2cc(=O)c3ccccc3[nH]2)c(C(F)(F)F)c1C	70% (active)	-12%	1%	99% (active)	inactive	inactive	inactive	inactive
O=S(=O)(NCCN1CCCC1)c1ccc(-c2cccc(CNC3Cc4ccccc4C3)c2)cc1	57% (active)	55% (active)	-6%	99% (active)	inactive	inactive	inactive	inactive
Cc1cccc2[nH]c(-c3cccc(-c4cccc(C(=O)NCc5nccn5C)c4)c3)nc12	50% (active)	22%	8%	99% (active)	inactive	inactive	inactive	inactive
c1cncc(CN2CCCN(c3ccc4c(c3)CCN(Cc3ccc(-c5ncc[nH]5)cc3)CC4)CC2)c1	33%	7%	2%	99% (active)	inactive	inactive	inactive	inactive
CCCCC(O)c1cc(O)c2c(c1)OC(C)(C)CC2C1=CCN(Cc2ccc3ccccc3c2)CC1 (stereo unspecified)	97% (active)	7%	3%	100% (active)	inactive	inactive	inactive	inactive
N#Cc1ccc2c(c1)CCN(CCC1CCC(NC(=O)/C=C/c3c[nH]c4c(Br)cccc34)CC1)CC2 (stereo unspecified)	65% (active)	32%	0%	101% (active)	inactive	inactive	inactive	inactive
CS(=O)(=O)CCNCc1nc(-c2ccc3c(=O)[nH]cnc3c2)cs1	96% (active)	81% (active)	0%	86% (active)	inactive	inactive	inactive	inactive
Cc1cc(N2CCCN(C)CC2)nc(Nc2ccc(Cl)cc2)n1	11%	8%	1%	96% (active)	inactive	inactive	inactive	inactive
Cn1cncc1-c1ccc2c(-c3ccsc3)cnc(N)c2c1	72% (active)	41%	-3%	97% (active)	inactive	inactive	inactive	inactive

SMILES	growth inhibition [1]	inhibition [2]	inhibition [3]	growth inhibition [4]	outcome [5]	outcome [6]	outcome [7]	outcome [8]
Fc1cccc(Nc2nc(NCc3ccc4ccsc4c3)nc(Nc3cccc(F)c3)n2)c1	11%	-2%	-1%	94% (active)	inactive	inactive	inactive	inactive
CCSc1nnc(C2CCCN(CC(=O)Nc3cc(C(F)(F)F)ccc3Cl)C2)n1CC (stereo unspecified)	96% (active)	0%	5%	99% (active)	inactive	inactive	inactive	inactive
Cc1cc(NC(=O)Nc2ccc3ncccc3c2)c2ccccc2n1	27%	6%	-3%	93% (active)	inactive	inactive	inactive	inactive
CC(C)NCc1ccc(-c2cccc(NC(=O)c3cccc(Cl)c3)c2)cc1	87% (active)	24%	1%	100% (active)	inactive	inactive	inactive	inactive
COC(=O)c1cc(C(O)CNC(C)CCCc2ccccc2)ccc1O (stereo unspecified)	97% (active)	17%	0%	99% (active)	inactive	inactive	inactive	inactive
COc1cccc(Nc2c(C(N)=O)cnc3ccc(-c4ccc(S(C)=O)cc4)cc23)c1 (stereo unspecified)	100% (active)	-3%	9%	96% (active)	inactive	inactive	inactive	inactive
CNC(=O)c1cc(Nc2nnc(-c3ccc(C)c(S(=O)(=O)NC4CCCCC4)c3)c3ccccc23)ccc1OC	61% (active)	-10%	5%	87% (active)	inactive	inactive	inactive	inactive
Cc1cc(NC(=O)c2ccc(-c3ccccc3)cc2)no1	57% (active)	5%	0%	83% (active)	inactive	inactive	inactive	inactive
Cc1cc(C(F)(F)F)cc(-n2ncc(-c3ccc(C(=O)NCCNCc4ccccc4)cc3)c2N)n1	9%	98% (active)	-1%	91% (active)	inactive	inactive	inactive	inactive
O=C(/C=C/c1ccc(Cl)c(Cl)c1)NCCCCCN1CCC(c2[nH]nc(-c3ccccc3)c2Br)CC1	23%	100% (active)	1%	95% (active)	inactive	inactive	inactive	inactive
COc1ccc(N2CCN(CCCCNC(=O)c3ccc(NC(=O)c4cc(C(F)(F)F)cc(C(F)(F)F)c4)cc3)CC2)cc1OC	100% (active)	9%	1%	101% (active)	inactive	inactive	inactive	inactive
CN(C)CC(=O)Nc1ccc(-c2ccc3ccnc(N)c3c2)cc1	99% (active)	69% (active)	2%	101% (active)	inactive	inactive	inactive	inactive
O=[N+]([O-])c1cccc(C(Nc2ccccn2)c2ccc3cccnc3c2O)c1 (stereo unspecified)	29%	53% (active)	0%	86% (active)	inactive	inactive	inactive	inactive
Cc1cccc2[nH]c(-c3ccc(-c4cccc(CN5CCN(c6ccc(C#N)cn6)CC5)c4)s3)nc12	8%	37%	2%	85% (active)	inactive	inactive	inactive	inactive
COc1cccc(OC)c1OCCCOc1c(C)nc(N)nc1N	-1%	31%	0%	97% (active)	inactive	inactive	inactive	inactive
Cc1ccc(-c2cc(C(=O)Nc3ccc(S(=O)(=O)N4CCCCC4)cc3)[nH]n2)c(O)c1	92% (active)	6%	-5%	97% (active)	inactive	inactive	inactive	inactive
O=C(NCCCCCN1CCC(c2c[nH]c3ccccc23)CC1)Nc1cccc(C(F)(F)F)c1	11%	51% (active)	-1%	97% (active)	inactive	inactive	inactive	inactive
COC1CCC(C(=O)Nc2ccc(-c3cccc(-c4nc5c(C)cccc5[nH]4)c3)cc2)CC1 (stereo unspecified)	60% (active)	89% (active)	1%	97% (active)	inactive	inactive	inactive	inactive
CN1CCCC(CN2CCN(Cc3ccc(-c4ccc(-c5nc6ccc(F)cc6[nH]5)s4)cc3)CC2)C1 (stereo unspecified)	100% (active)	73% (active)	-2%	101% (active)	inactive	inactive	inactive	inactive
O=[N+]([O-])c1cccc(CNCC2CCN(Cc3ccc(-c4ccccc4)cc3)CC2)c1	91% (active)	28%	6%	101% (active)	inactive	inactive	inactive	inactive
Cc1nc(-c2nc(NCc3ccccn3)ncc2-c2ccsc2)sc1C	87% (active)	-2%	4%	92% (active)	inactive	inactive	inactive	inactive
